# Shiga inhibitor: Shiga toxin inhibition | 290,000 compounds, 9.2% hits | Vero cells, Shiga toxin protein synthesis inhibition reporter | inhibition, % at 38.7 µM; in the data active = inhibition mostly above about 28%, no sharp cut-off; inactive = mostly below about 43%
# AmpC no deterg: inhibitors of E. coli AmpC beta-lactamase without detergent. P00811. AmpC nitrocefin hydrolysis, absorbance 480 nm, 0.0001% Triton. Potency, µM (top dose mostly 57.1 µM), most hits filed as inhibitors. 330,000 compounds, 0.52% hits. AID 485341; note: nearly all actives have a fitted effect of over 20% in size
# Target sequence (P00811 whole entry, looked up): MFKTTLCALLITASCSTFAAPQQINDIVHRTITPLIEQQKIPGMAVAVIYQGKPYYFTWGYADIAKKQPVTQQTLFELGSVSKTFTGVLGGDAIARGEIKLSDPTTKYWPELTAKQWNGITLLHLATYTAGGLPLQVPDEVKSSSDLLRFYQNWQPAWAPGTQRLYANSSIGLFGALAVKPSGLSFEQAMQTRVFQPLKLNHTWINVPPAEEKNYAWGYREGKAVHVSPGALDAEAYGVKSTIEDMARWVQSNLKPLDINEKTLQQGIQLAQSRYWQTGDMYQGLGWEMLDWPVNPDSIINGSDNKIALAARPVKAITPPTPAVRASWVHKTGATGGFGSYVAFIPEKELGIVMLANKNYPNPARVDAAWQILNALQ
#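 20 mM phosphate pH 7.0 + 0.01% (detergent screen) or 0.0001% Triton X-100; 5.3 nM AmpC reagent; cpd preinc 15 min RT; nitrocefin (800 uM stock) to start; A480 q20 s × 4 min; Activity was normalised to no-enzyme and no-compound control wells.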
# AmpC detergent: blocks E. coli AmpC beta-lactamase in detergent assay. Potency, µM (highest dose often 114 µM), hits mostly inhibitors. AID 485294. 370,000 compounds, 0.041% hits. AmpC hydrolysis of nitrocefin, absorbance 480 nm, 0.01% Triton. P00811; note: nearly all actives have a fitted effect of over 25% in size
#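 AmpC (5.3 nM in the dispensed reagent) in 20 mM phosphate pH 7.0 with 0.01% (detergent screen) or 0.0001% Triton X-100 was preincubated with compounds for 15 min at room temperature. Nitrocefin was then added from an 800 uM solution, and hydrolysis was followed at 480 nm.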
# NS1 inh: influenza NS1 inhibition. Potency, µM (doses to about 46.1 µM). 270,000 compounds, 0.4% hits. AID 2326; calls by dose curve; note: actives are rising curves; nearly all actives have a fitted effect of over 50% in size
#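 A cell-based growth assay was used: compounds that relieve NS1-induced slow growth of budding yeast raise OD600. Assay medium was yeast nitrogen base with ammonium sulphate and -URA supplement, pH 6.0, with 2% galactose.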
# CHX counter: counter-screen hit for Shiga toxin inhibitors, cycloheximide; cell reporter, cycloheximide protein synthesis inhibition counterscreen; max response, %; 300,000 compounds, 12% hits; in the data active = max response mostly above about 13%, no sharp cut-off; inactive = mostly below about 14%; note: read at 38.3 µM for the half of the compounds with a filed dose
# A number is an active result; . = inactive; ? = inconclusive; / = no result given; [ ] = another dose, or the depositor's remark. The entries come from a sample that favours hits as a whole. Unless noted, calls come from the whole dose curve; as a rule, active = well fitted curve in the direction sought with a large enough effect; inconclusive = small, poorly fitted or top-dose-only effect, or another doubt; inactive = no such curve, though single readings can be large; an effect the other way counts as inactive or inconclusive.
SMILES,Shiga inhibitor,AmpC no deterg,AmpC detergent,NS1 inh,CHX counter
Cc1cc(C(=O)N2CCc3ccccc3C2)no1,.,.,.,.,19
Nc1c(C(=O)N2CCCCCC2)oc2ccccc12,.,.,.,.,21
CC(C)CCNC(=O)c1cc2c(=O)n3ccccc3nc2s1,41.3,.,.,.,20.1
CCOc1ccccc1NC(=O)c1c(NCc2ccc(OC)c(OC)c2OC)sc2c1CCC(C)C2 (configuration not stated),/,/,.,/,/
Cc1ccc(N)c(C(=O)c2ccc(Br)cc2)c1,.,.,.,/,.
Cc1ccc(SCC(=O)NCC2CCCO2)cc1 (configuration not stated),.,.,.,.,.
O=C(Nc1nnc(C2CC2)s1)C1Cc2ccccc2CN1C(=O)c1ccco1 (configuration not stated),39.4,.[11.4 µM],.,/,22.9
CC(C)C(NS(=O)(=O)c1ccc2c(c1)oc(=O)n2C)C(=O)NCCc1ccc(Cl)cc1 (configuration not stated),/,/,.,/,/
Cc1ccc(CSc2nc3cccnc3n2Cc2nc(-c3ccccc3F)oc2C)cc1,/,/,.,/,/
COc1ccc(Nc2nccc(OC)c2C#N)cc1,.,.,.,.,.
CC(C)(CNCc1ccccc1)NS(=O)(=O)c1ccccc1,/,.,/,/,/
COc1ccc2nc(NC(=O)CSc3nc(C)cc(=O)[nH]3)sc2c1,.,.,.,.,27.0
COc1ccc2c(C=Nc3c(C)n(C)n(-c4ccccc4)c3=O)c(O)n(Cc3ccco3)c(=O)c2c1,.,.,.,.,.
COc1cccc(C(=O)C2CCCN(C(=O)CCc3scnc3C)C2)c1 (configuration not stated),.,.,.,.,22
CS(=O)(=O)c1ncc(Cl)c(C(=O)Nc2ccc(N3CCOCC3)cc2)n1,67,.,.,.,60
COCCN1C=C(C(=O)OC)C(c2ccc3c(c2)OCO3)C(C(=O)OC)=C1,.,.,.,.,.
CCOC(=O)/C=C1\Nc2ccccc2SC1=O,.,20µM,.,.,.
CCOCCn1c(COc2ccccc2)nc2ccccc21,.,.,.,.,.
Cc1ccc(Nc2nnc(SCC(=O)NCC3CCCO3)s2)cc1 (configuration not stated),/,.,/,/,/
COc1ccc(/C(C#N)=C/c2cccnc2)cc1,70.6,.,.,.,44.9
O=CN1CCN(C(=O)c2ccc(-c3nc4ccccc4s3)s2)CC1,123.5,.,.,/,42.7
Cc1cccc(C=Nc2ccc3c(c2)oc2ccccc23)c1O,98,.,.,.,62
C/C(=N/OCO/N=C(\C)c1ccc(F)cc1F)c1ccc(F)cc1F,.,.,?,.,.
CCCOc1ccc(C2CC(=O)Nc3c2c(C)nn3-c2nncc(-c3cccc(OC)c3)n2)cc1OC (configuration not stated),/,/,.,/,/
c1ccc(C2=Nc3ccccc3OC2)cc1,.,.,.,.,21
SMILES,Shiga inhibitor,AmpC no deterg,AmpC detergent,NS1 inh,CHX counter
O=C(NC1CCCC1)c1ccc2c(=O)n(Cc3ccccc3)c(SCc3cccc(F)c3)nc2c1,/,/,.,/,/
Cc1cccc(NS(=O)(=O)c2ccc3c(c2)n(C)c(=O)n3C)c1C,/,/,.,/,/
CC(=O)N/C(=C\c1ccccc1)C(=O)OC(C)C(=O)Nc1ccccc1F (configuration not stated),/,.,.,/,/
O=C(Nc1ccccc1C(=O)NCCCN1CCOCC1)c1ccc(F)cc1F,.,.,.,.,.
N/C(=N\OC(=O)COc1ccccc1)c1ccncc1,82.8,.,.,.,43.5
O=C(NNc1nc2cc3c(cc2s1)OCCO3)c1ccc(F)cc1,.,.,.,/,33
O=C(COc1ccccc1Cl)Nc1ccccc1C(=O)N1CCOCC1,.,.,.,.,18
Cc1cc(NC(=O)Nc2ccccc2)n(C(C)(C)C)n1,.,.,.,.,.
COC(=O)c1ccccc1NC=C1C(=O)OC2(CCCCC2)OC1=O,.,.,.,.,.
Cc1ccc(C(=O)c2c(N)c(C(=O)Nc3ccccc3Cl)c3ccccn23)cc1,/,/,.,/,/
Cc1ccc2c(c1)CNc1ccccc1O2,.,.,?,.,12.7
N#C/C(=N\Nc1ccccc1F)C(=N)N1CCCCC1,114.2,.,.,.,51.0
CCc1ccc(S(=O)(=O)NCCc2csc3nc(-c4ccccc4)nn23)s1,/,/,.,/,/

# Assay outcomes as filed in PubChem.
